Test results taken from PubChem BioAssay (NCI).
The panel holds about 83,000 compounds, 20% with a hit somewhere; the sample as a whole holds those more often.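 Treatment: one concentration, 48 hours, 96-well format. Scoring: percent growth, with anything below 10 considered active.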 Unmarked numbers belong to inactive results. Activity calls are given as the source filed them.

Experiments:
Experiment in all cases: NCI-60 one-dose screen, 48 h (100 = growth as untreated, 0 = no growth, -100 = all killed)
Details in all cases: 10 µM
NCI-H23 lung = test system: NCI-H23 lung
NCI-H226 lung = test system: NCI-H226 lung
NCI-H322M lung = test system: NCI-H322M lung
HOP-62 NSCLC = test system: HOP-62 NSCLC
NCI-H460 lung = test system: NCI-H460 lung
NCI-H522 lung = test system: NCI-H522 lung
A549/ATCC NSCLC = test system: A549/ATCC NSCLC
786-0 renal = test system: 786-0 renal
COLO 205 colon = test system: COLO 205 colon
DU-145 prostate = test system: DU-145 prostate
K-562 leukemia = test system: K-562 leukemia
MALME-3M melanoma = test system: MALME-3M melanoma
MDA-MB-231 breast = test system: MDA-MB-231 breast
RXF 393 renal = test system: RXF 393 renal
SF-268 CNS = test system: SF-268 CNS
SF-295 CNS = test system: SF-295 CNS
SF-539 CNS = test system: SF-539 CNS
UACC-257 melanoma = test system: UACC-257 melanoma
M14 melanoma = test system: M14 melanoma
HCT-15 colon = test system: HCT-15 colon

Row | Compound | growth (NCI-H23 lung) [%] | growth (NCI-H226 lung) [%] | growth (NCI-H322M lung) [%] | growth (HOP-62 NSCLC) [%] | growth (NCI-H460 lung) | growth (NCI-H522 lung) | growth (A549/ATCC NSCLC) | growth (786-0 renal) | growth (COLO 205 colon) | growth (DU-145 prostate) | growth (K-562 leukemia) | growth (MALME-3M melanoma) | growth (MDA-MB-231 breast) | growth (RXF 393 renal) | growth (SF-268 CNS) | growth (SF-295 CNS) | growth (SF-539 CNS) | growth (UACC-257 melanoma) | growth (M14 melanoma) | growth (HCT-15 colon)
1 | CCCCCCCC(C)NCCO (stereo not given) | 102 | 97.4 | 88.9 | 99.3 | 106% | 84.9% | 93.5% | 94.7% | 107% | 106% | 103% | 107% | 123% | 105% | 106% | 90% | 105% | 90.8% | 105% | 116%
2 | C#Cc1ccc(-n2c(/C=C/c3ccc(O)cc3)nc3ncccc3c2=O)cc1 | 82.8 | 58.7 | 86.4 | 59.4 | 92% | 0.111% (active) | 53.5% | 62.6% | 110% | 81.8% | 25% | 39.1% | 85.2% | -7.96% (active) | 53.8% | 31.8% | 31.7% | 36.5% | 43.1% | 53.6%
3 | CCCC1(CC(=O)O)OCCc2c1[nH]c1ccccc21 (stereo not given) | 93.4 | 98.4 | 109 | 107 | 109% | 37.2% | 99.3% | 103% | 229% | 114% | 156% | 98.8% | 103% | 100% | 103% | 102% | 112% | 103% | 112% | 107%
4 | COc1ccc(S(=O)(=O)NCCCNc2nccc(-c3c(-c4ccc(F)cc4)nc4sccn34)n2)cc1 | 74.8 | 68.9 | 52.7 | 79.7 | 36.3% | 59.3% | 32% | 72.4% | 26.9% | 58.8% | 17.6% | 57.7% | 75.4% | 68.1% | 50.6% | 45.7% | 93.7% | 67.7% | 57.3% | 57.2%
5 | O=C(Nc1cccc(-n2cc(-c3ccncc3)c(-c3ccc(O)c(Cl)c3)n2)c1)c1ccc(Cl)c(Cl)c1 | 78.5 | 80.6 | 77.3 | 67.7 | 20.8% | 41.5% | 41.2% | 55.3% | 102% | 80.5% | 30.1% | 29.5% | -19.9% (active) | 16% | 74.1% | 13.9% | 35.8% | 10.8% | 29.2% | 24%
6 | O=C(CSSCC(=O)c1ccc(Cl)cc1)c1ccc(Cl)cc1 | 79.5 | 88.6 | 72.2 | 78.6 | 35.8% | 58% | 63.6% | 85.9% | 104% | 94.4% | 52.9% | 39.7% | 92.8% | 99.7% | 61% | 35.9% | 68.4% | 59.2% | 82.2% | 87.2%
7 | CC/C(=C(/c1ccc(OCCN(C)C)cc1)c1ccc(OC(=O)CCC(=O)c2c(C)[nH]c(/C=C3\N=C(c4ccc[nH]4)C=C3OC)c2C)cc1)c1ccccc1 | 52.3 | 23.4 | 75.3 | 28 | 51% | -0.572% (active) | 11% | 21.4% | 28.3% | 21.4% | 0.3% (active) | -9.96% (active) | -30% (active) | 15.2% | 31.2% | 33.5% | 49.7% | 45.5% | -66.6% (active) | 3.7% (active)
8 | Nc1c(C(=O)Nc2cccc3ccccc23)sc2nc3c(cc12)C(=O)CCC3 | 18 | 54.1 | 37.6 | 26.1 | 5.05% (active) | -8.85% (active) | 23.4% | 46.1% | -20.7% (active) | -9.63% (active) | 10.3% | 59.9% | 8.28% (active) | -5.71% (active) | 36.1% | -1.44% (active) | -13.1% (active) | 45% | 12.6% | 18.9%
9 | FC(F)(F)c1ccc(-c2cnc(Cl)nc2N2CCC3(CC2)OCCO3)cc1 | 94.9 | 94.4 | 91.7 | 97.2 | 100% | 63.2% | 90.2% | 95.5% | 93.2% | 95.5% | 93.2% | 78.4% | 102% | 105% | 93.5% | 89.7% | 99.3% | 106% | 96.6% | 93.6%
10 | COc1ccc(-c2cc(-c3cccc(NS(C)(=O)=O)c3)nc(N)c2C#N)cc1 | 37.7 | 62.8 | 44.4 | 52.3 | 4.64% (active) | -4.96% (active) | 33.6% | 42.9% | -27% (active) | 5.82% (active) | 14.3% | 2.95% (active) | 30.4% | 16.3% | 29.9% | 0.458% (active) | 5.27% (active) | 79.1% | 6.36% (active) | 30.5%
11 | Cc1ccc(C)c(C(O)(c2cc(C)ccc2C)C2(O)CCCCC2)c1 | 88.5 | 82.7 | 104 | 112 | 95.7% | 61.4% | 92.9% | 90.6% | 96.7% | 104% | 87.3% | 91.7% | 96.9% | 91% | 94.2% | 95.9% | 94.6% | 102% | 98.6% | 94.5%
12 | COc1ccc(-c2nn(-c3cccc(NC(=O)c4ccc(Cl)c(Cl)c4)c3)cc2-c2ccncc2)cc1Cl | 94.9 | 83.5 | 83.6 | 94 | 79.4% | 33.3% | 70% | 80% | 86.2% | 92.1% | 36.3% | 58.4% | 78% | 65.9% | 89.8% | 65% | 72.2% | 86.9% | 75.6% | 75.2%
13 | O=C(Nc1nc2ccccc2s1)Nc1ccc([N+](=O)[O-])cc1Cl | 36.9 | 103 | 33.3 | 110 | 32.6% | -22.6% (active) | -53.1% (active) | -23.5% (active) | 111% | 87% | 58.8% | 96.4% | 40.1% | -17.7% (active) | 3.97% (active) | 67.8% | -48.5% (active) | -10.6% (active) | 79.7% | 87.2%
14 | COc1ccc(Cl)cc1C(=O)Nc1nc2ccc(Cl)cc2s1 | 90.5 | 89.2 | 85.6 | 89.4 | 93.7% | 99.4% | 76.7% | 75.8% | 82.8% | 94.9% | 86.8% | 83.3% | 70.9% | 95% | 83.2% | 170% | 86.4% | 102% | 95.1% | 86.5%
15 | COc1cc(-c2nn3c(/C=C4/C(=O)Nc5ccccc54)c(-c4ccc(C)cc4)nc3s2)cc(OC)c1OC | 51.2 | 96.4 | 73.5 | 79.5 | 29% | 58% | 29.8% | 70.9% | 68.5% | 14% | 55.7% | -23.8% (active) | 50.6% | 63.7% | 15.9% | 74.1% | 81.8% | 34.4% | 42.9% | 58.9%
